Several values for one entry are separate records, joined by “and”; a condition that tells them apart may be missing. Equal entries are not always repeated. Records with an inconclusive call do not appear. A number with no mark means an inactive call. Activity calls are given as the source filed them. The call rests on the fitted dose curve.
Assay: qHTS assay to identify small molecule agonists of H2AX - cell viability counter screen (AID 1224847); further: nearly all actives have a fitted effect of over 30% in size; on activity change, negative = cytotoxicity: top concentration of the series differs between compounds
Conditions: CHO-K1 viability, CellTiter-Glo luminescence, 3 h; series mostly up to 154 µM; activity change, negative = cytotoxicity: at the top concentration
Source text: National Center for Advancing Translational Sciences [NCATS]
NIH Chemical Genomics Center [NCGC]
U.S. Environmental Protection Agency [EPA]
National Institutes of Environmental Health Sciences [NIEHS]
National Toxicology Program [NTP]
U.S. Food and Drug Administration [FDA]
HTRF phospho-H2AX (Ser139) assay (Cisbio Bioassays, US) enables the quantitative detection of the histone variant H2AX when phosphorylated on serine 139. When double-stranded DNA breaks, either by ionizing radiation or endogenous physiological processes, H2AX becomes phosphorylated at Ser139. This phospho-Ser139 serves as a sensitive biomarker for the detection of such breaks, localizing the site of DNA repair. So, HTRF phospho-H2AX Ser139 is a pertinent assay to study genome stability, the cell cycle, DNA repair, and it serves as a biomarker for cancer, and to understand aging. Wild type CHO-K1 cells were used to identify the inducers of Phospho-H2AX Ser 139 from the Tox21 compound collections. Also cytotoxicity of the Tox21 10K compound library against the CHO-K1 cell line was tested by measuring the cell viability using CellTiter-Glo assay (Promega, Madison, WI).
Tox21 Assay Protocol Summary:
The CHO-K1 cells suspended in culture medium containing 10% FBS were dispensed at 1000 cells/ 3 ul/well in 1536-well white wall/solid bottom plates (Greiner Bio-One North America, NC) using a Multidrop Combi (Thermo Fisher Scientific Inc., Waltham, MA). After the assay plates were incubated at 37C overnight, 23 nl of compounds at 15 concentrations (from 5-48 columns) or positive control (from 1 to 4 columns) were transferred to the assay plates using a Pintool station (Wako, San Diego, CA) into each well resulting in a final DMSO concentration of 0.76%. After 3hr incubation at 37C, 3 uL/well CellTiter-Glo luminescent cell viability reagent (Promega Corporation, Madison, WI) was added using a Flying Reagent Dispenser (FRD) (Aurora Discovery, CA). After incubation at room temperature for 30 min, the luminescence intensity was read using a ViewLux plate reader (PerkinElmer, Waltham, MA).
On the % scale 0 is the no-effect control and ±100 the full control effect; potency means the concentration at half of the fitted maximal effect.

| SMILES | activity change, negative = cytotoxicity | Potency |
| --- | --- | --- |
| Cn1cnc2ncnc(N)c21 | -3.5% [at 70.9 µM] |  |
| CCOCN(C(=O)CS(=O)(=O)O)c1c(C)cccc1CC | -0.576% |  |
| CCCCCCS | 0.23% |  |
| O=Cc1ccc(F)cc1 | -0.293% |  |
| CCCC(=O)OCC(COC(=O)CCC)OC(=O)CCC | 2.79% |  |
| CC(=O)O[C@@H]1C[C@@H]2CC[C@@]1(C)C2(C)C | 0.0895% |  |
| CCCC(O)C(O)CO (stereo not given) | 1.02% |  |
| CCCCCCCCC(C)=O | 0.449% |  |
| CCN(CC)CCOC(=O)C1(C2CCCCC2)CCCCC1 |  | 49.2 µM (active) |
| C#CC(O)CCC (stereo not given) | 0.112% |  |
| C=C(C)CCCC | 4.87% |  |
| O=S(=O)(O)CCCN1CCOCC1 | 1.47% |  |
| Cc1cc(Nc2ccc(O)cc2)ccc1N |  | 89.4 µM (active) |
| CCOC(/C=C(\C)CCC=C(C)C)OCC | -0.0053% |  |
| O=S(=O)(O)c1cc(S(=O)(=O)O)c2ccc3c(S(=O)(=O)O)cc(S(=O)(=O)O)c4ccc1c2c43 | 4.65% [at 31.6 µM] |  |
| C=C1C(C)(C)[C@@]2(Cl)C(Cl)[C@]1(Cl)C(Cl)(Cl)C2(Cl)Cl (stereo not given in full) |  | 111 µM (active) |
| CCC(C)C(=O)OC (stereo not given) | -0.34% |  |
| CC1=CP(=O)(c2ccccc2)CC1 (stereo not given) | -1.55% |  |
| CCCCCCCCCCCCCCCCCO | -0.549% [at 31.6 µM] |  |
| CCOC(=O)N1CCC(=C2c3ccc(Cl)cc3CCc3cccnc32)CC1 |  | 61.9 µM (active) |

| SMILES | activity change, negative = cytotoxicity | Potency |
| --- | --- | --- |
| CC1(C)COCN1 | 0.397% |  |
| CC1(C)C(=O)N(Br)C(=O)N1Br | -2.86% |  |
| Cc1cc(=O)[nH]c(=O)[nH]1 | -3.43% |  |
| C(=C/c1ccccc1)/c1ccccc1 | -0.182% |  |
| O=C(O)CC(=O)O | 3.34% |  |
| CC1=C(/C=C/C(C)=C/C=C/C(C)=C/C(=O)Nc2ccc(O)cc2)C(C)(C)CCC1 |  | 103 µM (active) |
| C[Si](C)(C)Cl | 2.82% |  |
| O=C1OC(OC(=O)c2cccnc2Nc2cccc(C(F)(F)F)c2)c2ccccc21 (stereo not given) | 7.4% [at 70.9 µM] |  |
| Cc1cncc(C)c1 | 0.834% |  |
| CNC(=S)NN | 1.14% |  |
| c1ccc(Nc2cccc3ccccc23)cc1 |  | 115 µM (active) and 113 µM (active) |
| CN(C)c1ccc(N=NS(=O)(=O)O)cc1 |  | 40.1 µM (active) |
| CCCCCCCCCCCCCCCC | -3.6% |  |
| Oc1c(Br)cc(Br)c2cccnc12 | 7.49% [at 70.9 µM] |  |
| CN1[C@@H]2CC[C@@H]1CC(OC(=O)C(CO)c1ccccc1)C2 (stereo not given in full) | -0.507% [at 70.9 µM] |  |
| Cc1c(C(=O)O)cccc1[N+](=O)[O-] | -0.939% |  |
| CCc1cccc(CC)c1N(COC)C(=O)CS(=O)(=O)O | 1.99% |  |
| CCCCOC(=O)C(C)CC (stereo not given) | -2.46% |  |
| CCOC(=O)COc1ccc(C)cc1 | 0.205% |  |
| CCCCCCCOC(=O)c1ccccc1C(=O)OCCCCCCC | 1.7% |  |
